Bioassay records (PubChem)
A selection: hits, their analogues and other compounds. The true share with any hit is near 5.2%.
SKN-1 block: inhibitors of C. elegans SKN-1. C. elegans VP596 Pgst-4::GFP/RFP ratio, acrylamide-induced, 24 h. inhibition, % at 21.8 µM. AID 624304. 360,000 tested, 0.49% active;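 active means interference check ratio from 0.5 to 1.5 plus GFP to RFP signal ratio inhibition reaching or exceeding a fixed threshold, cut at about 30% in these data, passing the limit was not always enough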
Vif imaging: inhibitors of HIV Vif; inhibition, % at 7.49 µM; HEK293T cells, Vif self-association by quenched fluorescence, imaging, 24 h; 340,000 tested, 0.35% active; in the data active means inhibition above about 50%, passing the limit was not always enough
NadD block: blocks S. aureus nicotinate mononucleotide adenylyltransferase. purified NadD enzyme, colorimetric absorbance read-out. inhibition, % at 20 µM. 360,000 tested, 0.78% active. AID 602399; in the data active means inhibition above about 26%
NR3A LBD binder: modulates the human NR3A ligand-binding domain | Tm shift relative to glycine control, % at 25 µM | 340,000 tested, 2.5% active | NR3A LBD differential scanning fluorimetry, Tm shift; 0% = protein alone, 100% = glycine-bound protein;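 active means melting temperature shift of at least 10% of the positive control shift, at one fixed dose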
SMARCA2 activ: SMARCA2 function activation, primary screen. MG213 cells, MMTV-luciferase reporter, dexamethasone, overnight. activation, % at 9.1 µM. 370,000 tested, 1% active. AID 652017; in the data active means activation above about 7.8%;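 further: 0% = vehicle wells and 100% = reference activator wells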
esBAF inh: blocks esBAF chromatin remodeling in mouse ES cells; Bmi1-luciferase knock-in reporter, 24 h; 100% = twice the neutral-well signal; reporter increase, % at 12.5 µM; 350,000 tested, 2% active; AID 602393; in the data active means activation above about 40%;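 further: 0% = median of the plate's neutral control wells and 100% = double that signal; a rise in the Bmi1 reporter signal indicates esBAF inhibition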
Active calls of the source: *; nt = no result shown.

SMILES	SKN-1 block	Vif imaging	NadD block	NR3A LBD binder	SMARCA2 activ	esBAF inh
Cc1ccc(S(=O)(=O)N(C)C[C@@H]2Oc3c(NC(=O)Nc4cccc5ccccc45)cccc3C(=O)N([C@H](C)CO)C[C@H]2C)cc1	nt	nt	nt	nt	nt	4
O=C(c1ccccc1)c1ccc(OCC(O)CN2CCN(S(=O)(=O)N3CCCCC3)CC2)cc1 (stereo not given)	8	-22	-7	1	-6	3
O=[N+]([O-])c1cccc(/C=N/N=C\c2ccccc2)c1	11	-2	-7	0	-1	29
O=C(Nc1ccccc1)Nc1ccc(NC(=O)c2ccccc2O)cc1	7	-1	-4	42*	1	16
C=CCNC(=O)C(=O)N/N=C/c1cccc(Br)c1	8	7	0	-1	-1	8
Cc1ccc(S(=O)(=O)c2nnn3c2nc(NC2CCN(Cc4ccccc4)CC2)c2ccccc23)cc1C	-8	10	38*	8	nt	13
Cc1ccc(/C=C/C(=O)Nc2ncc(C)s2)o1	4	1	5	-5	8	nt
N=C1N(/N=C/c2ccccc2)C(=Nc2ccccc2)C(=S)N1c1ccccc1	-13	1	9	-4	-3	60*
CCOC(=O)C1(C(=O)O)NC(=O)CC1c1ccccc1 (stereo not given)	-6	-5	-3	12*	1	-4
CCOc1cccc(C(=O)Nc2ccc3c(c2)OCCO3)c1	-15	-3	1	0	0	-45
CCNC(=S)N(Cc1ccc2c(c1)OCO2)C1CC(=O)N(c2ccc(OC)cc2)C1=O (stereo not given)	-6	0	2	26*	1	nt
O=C(CCCN1C(=O)/C(=C\c2cccs2)SC1=S)Nc1cc([N+](=O)[O-])ccc1O	-4	-19	11	23*	-1	2
O=c1[nH]nc(-c2ccccc2)c2ccccc12	10	-7	-7	-3	2	-6
COc1cc2c(cc1OC)C1(Nc3c-2c(-c2ccccc2)nn3-c2ccccc2)C(=O)Nc2ccccc21 (stereo not given)	30	nt	40*	-2	0	nt
O=C(N/N=C/c1ccc(F)cc1)c1sccc1OCc1ccc(F)cc1	-7	nt	3	1	4	nt
CNc1ccccc(C(=O)/C=C/c2ccccc2OC)c1=O	14	0	6	-1	0	nt
Cc1ccc(S(=O)(=O)Nc2ccc3c(c2)C(=O)N([C@H](C)CO)C[C@H](C)[C@@H](CN(C)C(=O)NC2CCCCC2)OCCCC[C@H](C)O3)cc1	nt	nt	nt	nt	nt	8
O=C(NCCSc1ccccc1)c1cncc(Br)c1	8	0	-5	-1	3	76*
O=C1NC(=Nc2ccccc2)S/C1=C\c1ccccc1	29	-18	-1	-2	0	33
COc1ccc(S(=O)(=O)N(C)C[C@H]2Oc3ccc(NC(=O)Nc4ccccc4)cc3C(=O)N([C@H](C)CO)C[C@H]2C)cc1	nt	nt	nt	nt	nt	0
Cc1noc(C)c1S(=O)(=O)Nc1ccc2c(c1)C(=O)N([C@H](C)CO)C[C@H](C)[C@H](CN(C)C(=O)C1CCCCC1)OCCCC[C@@H](C)O2	nt	nt	nt	nt	nt	1
O=C(NC(=S)Nc1ccc(CN2CCCCC2)cc1)c1cc2ccccc2o1	73*	-1	8	-2	-3	18
CCOc1ccc(NS(=O)(=O)c2ccc(C(=O)NCc3ccccn3)cc2)cc1	8	-1	-3	5	-2	2
Nc1cc(=O)[nH]c(SCC(=O)Nc2ccc(S(=O)(=O)N3CCOCC3)cc2)n1	35*	-7	0	-3	-3	6
CO[C@@H]1CN(C)C(=O)c2ccc(NC(=O)c3ccc(F)cc3)cc2OC[C@H](C)N(C(=O)CC2CC2)C[C@H]1C	nt	nt	nt	nt	nt	16
SMILES	SKN-1 block	Vif imaging	NadD block	NR3A LBD binder	SMARCA2 activ	esBAF inh
CCCCCn1c(=O)c(C(=O)OCC)c(O)c2ccccc21	-23	9	-4	-1	0	-9
CC(=O)Nc1ccc(OS(=O)(=O)c2ccc(C)cc2C)cc1	2	3	-8	16*	-5	nt
C[C@H]1CN([C@@H](C)CO)C(=O)Cc2cc(NC(=O)Cc3ccccc3)ccc2O[C@H]1CN(C)CC1CCCCC1	nt	nt	nt	nt	nt	-2
CC=Cc1ccc2n(c1=O)C[C@H]1[C@H](CO)[C@@H](C(=O)NCc3ccncn3)N(C(=O)NC3CCCC3)[C@@H]21 (mixture of isomers)	nt	nt	nt	nt	nt	2
CC(=O)Nc1ccc(S(=O)(=O)NC2=C(N3CCN(Cc4ccccc4)CC3)C(=O)c3ccccc3C2=O)cc1	4	-6	10	-5	2	nt
Cc1c(/C=C/C(=O)c2ccccc2O)cnn1C	8	-3	2	2	0	51*
Cc1nn2c(-c3ccccc3)nnc2c2ccccc12	-1	-14	1	0	2	52*
C=CCN=C1S/C(=C\N(C)C)C(=O)N1S(=O)(=O)c1ccc(C)cc1	12	-1	-4	12*	-3	-2
CC(=O)Nc1ccc(-c2csc(Nc3ccc(Cl)cn3)n2)cc1	22	-23	-6	26*	-4	nt
O=C1/C(=C/c2cccs2)SC(=S)N1CC(=O)N1CCCCC1CCO (stereo not given)	44*	-2	17	1	0	14
C[C@H]1CN([C@@H](C)CO)C(=O)c2cc(-c3cccc(F)c3)cnc2O[C@@H]1CN(C)C(=O)C1CCC1	nt	nt	nt	nt	nt	2
COc1ccc(-c2cnc3c(c2)C(=O)N([C@@H](C)CO)C[C@H](C)[C@@H](CN(C)Cc2ccccc2)O3)cc1	nt	nt	nt	nt	nt	-2
CSc1ccccc1-c1nnc(-c2ccc(C)cc2)o1	9	nt	-10	1	-1	nt
CC[n+]1c(/C=C/Nc2ccccc2)sc2ccccc21	39*	-7	13	1	-4	-21
CC1CCCCN1S(=O)(=O)c1ccc(C(=O)Nc2ccccc2-c2nc3ccccc3[nH]2)cc1 (stereo not given)	11	-3	29	30*	-1	nt
Cc1nc(N2CCN(C(=O)c3ccco3)CC2)nc2c1C(=O)CCC2	-12	-6	0	1	0	41*
Cc1ccc(NC(=O)c2noc3c2CCc2ccccc2-3)cc1	-6	-1	-1	2	0	60*
Fc1ccccc1CSc1ccc(-c2ccco2)nn1	39*	-4	-1	-1	6	nt
NS(=O)(=O)c1ccc(NC(=O)/C=C/c2cccc(Cl)c2)cc1	4	-5	-6	28*	4	nt
COc1ccc(NC(=O)N(C)C[C@@H]2Oc3c(NC(=O)c4ccc(-c5nccs5)cc4)cccc3C(=O)N([C@@H](C)CO)C[C@H]2C)cc1	nt	nt	nt	nt	nt	0
CCCCNc1cc(NC(C)=O)cc2cc(OC)c(OC)cc12	7	nt	1	-3	0	47*
O=C(NC(=S)NC12CC3CC(CC(C3)C1)C2)c1ccc(F)cc1	10	-15	2	-2	0	58*
